In the library only some 2.3% were active in any assay of this set; here they are far more common.
Bim-Mcl-1: human Bim-Mcl-1 interaction inhibition; Q07820; Bead-based flow cytometry, Bim peptide-Mcl-1 binding; inhibition, % at 10 µM; 190,000 compounds, 0.1% hits; AID 1009; in the data active means inhibition above about 40%;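 further: 0% = no compound tracer wells and 100% = peptide blocker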
Target sequence (Q07820 whole entry, looked up): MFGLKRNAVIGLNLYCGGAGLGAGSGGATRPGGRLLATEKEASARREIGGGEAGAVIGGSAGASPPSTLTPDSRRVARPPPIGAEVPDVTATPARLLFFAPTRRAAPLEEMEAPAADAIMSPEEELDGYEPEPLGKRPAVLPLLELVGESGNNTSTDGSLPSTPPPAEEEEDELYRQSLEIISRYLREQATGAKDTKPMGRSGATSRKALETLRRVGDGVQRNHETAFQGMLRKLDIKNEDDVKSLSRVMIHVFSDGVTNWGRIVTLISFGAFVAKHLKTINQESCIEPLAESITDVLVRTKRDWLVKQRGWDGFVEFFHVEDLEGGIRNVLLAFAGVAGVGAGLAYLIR
Mcl1 Bid PPI: Mcl-1/Bid interaction inhibition; AID 1021; TR-FRET Mcl-1/Bid-Dy647 peptide binding, 1536-well; inhibition, % at 21.7 µM; 220,000 compounds, 0.97% hits;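 active means compounds that cut the binding signal by more than half at the single screening dose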;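 further: His-tagged Mcl-1 with europium anti-His antibody binding Bid BH3 peptide; 0% = Mcl-1 plus peptide wells and 100% = peptide-only wells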
MCL1-BIM inh: inhibitors of human MCL1 binding to BIM-BH3 peptide | GST-MCL1 / FITC-Bim-BH3 fluorescence polarization | AID 2057 | Q07820 | 320,000 compounds, 0.68% hits | inhibition, % at 10.9 µM;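 active means inhibition above the mean inhibition of all tested compounds plus 3 SD, set per campaign, cut at about 40% in these data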;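 further: 0% = DMSO wells and 100% = unlabeled Bim-BH3 peptide control; higher means more loss of mP so more displacement of Bim peptide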
GLD-1 TGE inh: GLD-1-TGE RNA interaction inhibition (C. elegans); inhibition, % at 5.96 µM; Q17339; purified GLD-1 + fluorescein TGE RNA, fluorescence polarization; AID 2280; 320,000 compounds, 0.44% hits;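 active means percent inhibition above a per-plate cutoff, the plate mean of test compounds plus 3 SD, cut at about 30% in these data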;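 further: 0% = DMSO wells with GLD-1 and probe and 100% = wells lacking GLD-1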
Mcl1 Noxa PPI: Mcl-1/Noxa interaction inhibition; TR-FRET Mcl-1/Noxa peptide binding, 2 h; inhibition, % at 21.7 µM; 220,000 compounds, 1.5% hits; AID 1022;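 active means compounds that cut the protein-peptide binding signal by more than 50% relative to plate controls in a single-dose test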;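 further: His-tagged Mcl-1 with rhodamine Noxa BH3 peptide and terbium anti-His antibody; 0% = Mcl-1 plus Noxa peptide wells and 100% = peptide-only wells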
Bcl-xL primary: Bcl-xL (human) inhibition | GST-Bcl-xL / FITC-Bim BH3 peptide fluorescence polarization | 320,000 compounds, 0.7% hits | AID 2129 | inhibition, % at 10.9 µM | Q07817;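 active means inhibition above the mean of all tested compounds plus 3 SD, cutoff set per campaign, cut at about 30% in these data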;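 further: 0% = DMSO wells and 100% = unlabeled Bim-BH3 peptide competitor; inhibitors lower millipolarization by displacing the labeled peptide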
Target sequence (Q07817 whole entry, looked up): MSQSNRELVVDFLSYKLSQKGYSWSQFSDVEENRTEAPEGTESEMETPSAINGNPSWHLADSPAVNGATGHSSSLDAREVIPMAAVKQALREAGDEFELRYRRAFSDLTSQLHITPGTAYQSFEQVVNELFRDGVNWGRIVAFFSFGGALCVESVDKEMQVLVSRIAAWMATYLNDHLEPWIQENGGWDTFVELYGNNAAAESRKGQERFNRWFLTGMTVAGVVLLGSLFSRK
Numbers without * were called inactive; nt = no result shown; + = active, no number.

SMILES	Bim-Mcl-1	Mcl1 Bid PPI	MCL1-BIM inh	GLD-1 TGE inh	Mcl1 Noxa PPI	Bcl-xL primary
O=C1Nc2ccccc2C1Cc1nc2ccccc2c(=O)n1-c1ccccc1 (stereo not drawn)	nt	54*	-1	3	27	2
O=c1[nH]c(=S)[nH]c(O)c1N=Nc1ccc(SC(F)F)cc1	nt	-25	-3	-12	47	4
CCN1C(=O)/C(=C\c2ccc([N+](=O)[O-])s2)C(=O)NC1=S	2	32	nt	nt	94*	nt
COc1ccc2[nH]cc(CCNCc3cccnc3)c2c1	nt	nt	5	4	nt	11
Cc1ccc(N2C(=O)NC(=O)/C(=C\c3ccc([N+](=O)[O-])o3)C2=O)cc1	0	17	38	8	70*	28
COc1cc2c(cc1O)C[C@H]1NCCc3cc4c(c-2c31)OCO4	6	-28	24	15	79*	24
c1ccc(-c2ccc(-c3n(-c4ccccn4)c4ccccc4[n+]3-c3ccccn3)cc2)cc1	-1	16	nt	nt	87*	nt
C[C@@H]1CCC2[C@@H](C)C(=O)O[C@@H]3OC4(C)CCC1[C@@]23OO4 (stereo partly drawn)	nt	nt	nt	2	nt	nt
CN1CCN(Cc2cc3c(cc2[N+](=O)[O-])OCO3)CC1	nt	nt	14	8	nt	5
Cc1ccc(-n2nc(C)cc2NC(=O)COc2cc(C)cc3oc(=O)c4c(c23)CCC4)cc1	-1	6	0	7	106*	-1
COc1ccc(N2C(=O)NC(=O)/C(=C\c3cn(C)c4ccccc34)C2=O)cc1	nt	nt	5	-10	nt	34*
C[C@]12CCC3C(CC[C@H]4C[C@@H](O)CC[C@]34C)C1CCC2=O (stereo partly drawn)	nt	nt	nt	-4	nt	nt
Cc1ccc(N2C(=O)/C(=C/N3CCN(C(=O)c4ccco4)CC3)C(=O)NC2=S)cc1C	0	-41	-1	6	8	-2
CC(C)(C)n1c(O)c(C=Nc2ccc3c(c2)CCC3)c(=O)[nH]c1=O	-3	-7	-2	1	71*	3
Cc1ccc(N2C(=O)NC(=O)/C(=C\c3ccc(N4CCOCC4)cc3)C2=O)cc1	-1	-50	2	-4	16	1
CCC(C)N1C(=O)NC(=O)C2(Cc3c(ccc4ccccc34)N(C)C2)C1=O (stereo not drawn)	2	-105	13	5	59*	8
CN(C)[C@@H]1C(=O)C(C(N)=O)=C(O)[C@@]2(O)C(=O)C3=C(O)c4c(O)cccc4[C@@](C)(O)[C@H]3[C@H](O)[C@@H]12	3	72*	+	93*	111*	153*
CCOC(=O)c1c(-n2c(C)cc(C=C3C(=O)NC(=S)NC3=O)c2C)sc2c1CCCC2	-5	38	-24	2	80*	-6
Cc1ccc2c(c1)C1CN(C)CCC1N2C(=O)Nc1cccc(Cl)c1 (stereo not drawn)	37	3	-4	0	99*	1
COc1cccc(N2C(=O)NC(=O)/C(=C/c3ccc([N+](=O)[O-])s3)C2=O)c1	nt	-59	28	-4	61*	18
CCOP(=O)(OCC)C(O)c1ccc(N(C)C)cc1 (stereo not drawn)	nt	58*	8	6	-2	6
C[C@]12CC[C@@H]3c4ccc(O)c(O)c4CC[C@H]3[C@@H]1CC[C@@H]2O	4	-76	14	4	64*	11
CN1CC(C(=O)c2cccc(C(F)(F)F)c2)C(c2ccc(Cl)cc2)C1 (stereo not drawn)	nt	nt	10	-1	nt	10
CN1CCC(N(C)c2ncnc3ccc(Br)cc23)CC1	0	-9	nt	nt	48	nt
[Cl][Pt+2][Cl].[NH-]C1CCCCC1[NH-] (stereo not drawn)	nt	nt	0	4	nt	3
SMILES	Bim-Mcl-1	Mcl1 Bid PPI	MCL1-BIM inh	GLD-1 TGE inh	Mcl1 Noxa PPI	Bcl-xL primary
COCC(C)OC(=O)c1c(N)n(Cc2ccco2)c2nc3ccccc3nc12 (stereo not drawn)	-2	-13	25	39*	38	34*
COC(=O)C1=C(c2cccc(OCc3ccccc3)c2)C[C@@H]2CC[C@H]1N2C(=O)NCc1cc(C)oc1C(F)(F)F	nt	nt	0	1	nt	4
Cc1ccccc1NC(=O)c1cc(-c2ccccc2)n(CCCN2CCOCC2)c1C	nt	63*	4	7	4	6
CN1C(=O)N(C)C(=O)C2(Cc3c(ccc4ccccc34)N(C)C2)C1=O	-1	-74	4	4	51*	11
COc1cccc(-n2c(/C=C/c3ccc(O)c(O)c3)nc3ccccc3c2=O)c1	-1	-6	11	-54	56*	5
COc1ccc(CN2C(=O)NC(=O)/C(=C\c3ccco3)C2=O)cc1	4	-76	-21	-53	12	-30
COc1ccc(N2C(=O)NC(=O)/C(=C/c3ccc([N+](=O)[O-])s3)C2=O)cc1	nt	-11	33	0	51*	15
Cc1ccc(-n2c(O)c(/C=N/Nc3ccccc3)c(=O)[nH]c2=O)cc1C	nt	-33	3	-1	19	2
COc1cc2c(cc1OC)-c1c3c(cc4c1[C@@H](C2)N(C)CC4)OCO3	1	-13	12	9	16	16
CCC1(c2ccccc2)C(=O)N(COC)C(=O)N(COC)C1=O	1	13	2	5	52*	1
CCN(CC)C(=O)c1ccc(NC(=O)CN2CCc3cc(OC)c(OC)cc3C2)cc1	nt	nt	6	4	nt	6
CCCN(CC1CC1)CC(O)c1ccccc1 (stereo not drawn)	nt	nt	2	-3	nt	2
COc1ccc(C(=O)CC2(CC(=O)c3ccc(OC)cc3)C(=O)N(C)C(=O)N(C)C2=O)cc1	0	-24	7	1	-6	1
CCOc1cc(C=C2C(=O)NC(=O)NC2=O)ccc1OS(=O)(=O)c1ccccc1	-1	-2	9	1	60*	6
COc1ccccc1/C=C1\C(=O)NC(=S)N(c2ccccc2)C1=O	nt	nt	14	-36	nt	2
O=c1[nH]c(=S)[nH]c(O)c1N=Nc1ccc(S(=O)(=O)N2CCc3ccccc32)cc1	-5	-35	16	-13	56*	4
CCOC(=O)[C@@]1(C#N)[C@@H]2C=CC(C(N)=O)=CN2[C@@H](C(N)=O)[C@@H]1c1cccc(Cl)c1	-1	-52	27	21	19	38*
COc1ccc2c(c1)CC1(CN2C)C(=O)NC(=O)N(CCc2ccccc2)C1=O (stereo not drawn)	-3	-13	21	9	31	20
COc1ccc(OCC(=O)N2CCN(C(C)C)CC2)cc1	-1	53*	3	6	6	7
CN1C(=O)C(Cc2nc3ccccc3c(=O)n2-c2ccccc2)c2ccccc21 (stereo not drawn)	-2	-31	4	5	5	-2
C=CCN1C(=O)/C(=C/c2ccc(Br)s2)C(=O)NC1=S	nt	nt	28	-27	nt	6
CC(OC(=O)c1cn(C)c2ccccc12)C(=O)N1CCCC1 (stereo not drawn)	nt	nt	-12	8	nt	-8

Screens from PubChem BioAssay.
